Experimental findings from PMC8222333, “AsCas12a ultra nuclease facilitates the rapid generation of therapeutic cell medicines” are described below.

Substitutions are numbered along the chain they refer to.

B1: GTGT (dsDNA)
DNA 1: GCTATCTAGTGCTCAGTACGCACTGGTGTAGGAAACTTCTGGCAGGACCAGGTCATGAGATCGGAAGAGCACACGTCTGAACTCCAGTCA
DNA 2: TGACTGGAGTTCAGACGTGTGCTCTTCCGATCTCATGACCTGGTCCTGCCAGAAGTTTCCTACACCAGTGCGTACTGAGCACTAGATAGC
RNA: AAUUUCUACUCUUGUAGAUAGGAAACUUCUGGCAGGACC
B2: TCCG (dsDNA)
DNA 1: B1 DNA 1 with G26T, T27C, G28C, T29G
DNA 2: B1 DNA 2 with A62C, C63G, A64G, C65A
RNA: B1 RNA
B3: TCGC (dsDNA)
DNA 1: B1 DNA 1 with G26T, T27C, T29C
DNA 2: B1 DNA 2 with A62G, A64G, C65A
RNA: B1 RNA
B4: TCGT (dsDNA)
DNA 1: B1 DNA 1 with G26T, T27C
DNA 2: B1 DNA 2 with A64G, C65A
RNA: B1 RNA
B5: TGGA (dsDNA)
DNA 1: B1 DNA 1 with G26T, T27G, T29A
DNA 2: B1 DNA 2 with A62T, A64C, C65A
RNA: B1 RNA
B6: TCAA (dsDNA)
DNA 1: B1 DNA 1 with G26T, T27C, G28A, T29A
DNA 2: B1 DNA 2 with A62T, C63T, A64G, C65A
RNA: B1 RNA
B7: TCCT (dsDNA)
DNA 1: B1 DNA 1 with G26T, T27C, G28C
DNA 2: B1 DNA 2 with C63G, A64G, C65A
RNA: B1 RNA
B8: TCCA (dsDNA)
DNA 1: B1 DNA 1 with G26T, T27C, G28C, T29A
DNA 2: B1 DNA 2 with A62T, C63G, A64G, C65A
RNA: B1 RNA
B9: TCGA (dsDNA)
DNA 1: B1 DNA 1 with G26T, T27C, T29A
DNA 2: B1 DNA 2 with A62T, A64G, C65A
RNA: B1 RNA
B10: TATT (dsDNA)
DNA 1: B1 DNA 1 with G26T, T27A, G28T
DNA 2: B1 DNA 2 with C63A, A64T, C65A
RNA: B1 RNA
B11: TAGA (dsDNA)
DNA 1: B1 DNA 1 with G26T, T27A, T29A
DNA 2: B1 DNA 2 with A62T, A64T, C65A
RNA: B1 RNA
B12: TCTT (dsDNA)
DNA 1: B1 DNA 1 with G26T, T27C, G28T
DNA 2: B1 DNA 2 with C63A, A64G, C65A
RNA: B1 RNA
B13: TGAA (dsDNA)
DNA 1: B1 DNA 1 with G26T, T27G, G28A, T29A
DNA 2: B1 DNA 2 with A62T, C63T, A64C, C65A
RNA: B1 RNA
B14: TCAC (dsDNA)
DNA 1: B1 DNA 1 with G26T, T27C, G28A, T29C
DNA 2: B1 DNA 2 with A62G, C63T, A64G, C65A
RNA: B1 RNA
B15: TAAA (dsDNA)
DNA 1: B1 DNA 1 with G26T, T27A, G28A, T29A
DNA 2: B1 DNA 2 with A62T, C63T, A64T, C65A
RNA: B1 RNA

In the first test the target is dAsCas12a Ultra (Acidaminococcus sp., UniProt U2UMQ6 1-1307, M537R;F870L;D908A;E993A;D1235A). Description: Spec-seq (native PAGE EMSA with sequencing of bound and unbound); 25 mM Tris-HCl pH 7.4, 150 mM KCl, 5 mM MgCl2, 10% glycerol, 1 mM DTT, 40 ng/uL salmon sperm DNA; 400 nM Cas12a, 480 nM crRNA, 50 nM library, 37 C 1 h; native PAGE at room temperature; high values mean tight binding. Conditions: protein: recombinant.
For the molecule B1, the binding signal is -8.66 lnKA.
Turning to B2, the binding signal is -7.52 lnKA.
The same measure, in the same setting: the figure for B3 is -7.42 lnKA; for B4 it is -8.83 lnKA.
With B5, the binding signal is -8 lnKA.
For the molecule B6, the binding signal is -8.83 lnKA.
Still for that read-out and setting: the value for B7 was -8.78 lnKA; that for B8 was -7.24 lnKA; that for B9 was -8.77 lnKA.
For the molecule B10, the binding signal was -8.42 lnKA.
On the same count and under the same terms, the figure for B11 is -8.98 lnKA.
For B12, the binding signal was -6.94 lnKA.
Same read-out and setting: the figure for B13 is -8.9 lnKA; for B14 it is -8.33 lnKA; for B15 it is -8.83 lnKA.

The target in a further test is dAsCas12a E174R (Acidaminococcus sp., UniProt U2UMQ6 1-1307, E174R;D908A;E993A;D1235A). The description is as above. To be noted: protein: recombinant.
On to B1, for which the binding signal was -8.98 lnKA.
Still for that read-out and setting: the figure for B2 is -7.89 lnKA; for B3 it is -7.83 lnKA; for B4 it is -8.58 lnKA.
On the same count and under the same terms, the figure for B7 is -8.39 lnKA.
Same read-out and setting: the figure for B8 is -6.64 lnKA; for B9 it is -8.54 lnKA.
On to B10, for which the binding signal was -8.04 lnKA.
The same measure, in the same setting: the figure for B12 is -6.26 lnKA.

The next test deals with dAsCas12a S542R (Acidaminococcus sp., UniProt U2UMQ6 1-1307, S542R;D908A;E993A;D1235A). The description is as above. To be noted: protein: recombinant.
For B1, the binding signal is -8.04 lnKA.
For B2, the binding signal is -3.6 lnKA.
B3: the binding signal was -7.58 lnKA.
B4: the binding signal is -8.35 lnKA.
Same read-out and setting: the figure for B5 is -7.85 lnKA.
For the molecule B6, the binding signal is -7.68 lnKA.
Same read-out and setting: the value for B7 was -5.43 lnKA; that for B8 was -3.52 lnKA.
Still for that read-out and setting: the figure for B9 is -7.61 lnKA.
On the same count and under the same terms, the figure for B10 is -7.99 lnKA; for B11 it is -8.65 lnKA.
As for B12, the binding signal was -7.22 lnKA.
For B13, the binding signal is -8.33 lnKA.
Same read-out and setting: the figure for B14 is -7.5 lnKA.
Turning to B15, the binding signal is -8.25 lnKA.

In the next test the target is d-enCas12a (Acidaminococcus sp., UniProt U2UMQ6 1-1307, E174R;S542R;K548R;D908A;E993A;D1235A). Described as above. Conditions: protein: recombinant.
Consider B1, for which the binding signal is -5.78 lnKA.
Same read-out and setting: the value for B2 was -3.12 lnKA; that for B3 was -5.36 lnKA.
As for B4, the binding signal was -5.85 lnKA.
On to B5, for which the binding signal was -5.44 lnKA.
For B6, the binding signal was -5.65 lnKA.
For the molecule B7, the binding signal was -3.98 lnKA.
Still for that read-out and setting: the figure for B8 is -2.15 lnKA.
Same read-out and setting: the figure for B9 is -5.86 lnKA; for B10 it is -3.27 lnKA; for B11 it is -5.31 lnKA.
The same measure, in the same setting: the figure for B12 is -5.44 lnKA.
In the case of B13, the binding signal was -5.68 lnKA.
Still for that read-out and setting: the value for B14 was -5.3 lnKA; that for B15 was -5.38 lnKA.

A further test deals with d-enCas12a-Ultra (Acidaminococcus sp., UniProt U2UMQ6 1-1307, E174R;S542R;K548R;M537R;F870L;D908A;E993A;D1235A). The test is described as above. To be noted: protein: recombinant.
In the case of B1, the binding signal is -3.14 lnKA.
Same read-out and setting: the figure for B2 is -0.639 lnKA; for B3 it is -2.95 lnKA; for B4 it is -3.4 lnKA.
As to B5, the binding signal was -3.27 lnKA.
Same read-out and setting: the value for B6 was -3.39 lnKA; that for B7 was -0.951 lnKA; that for B8 was -0.457 lnKA.
Regarding B9, the binding signal is -3.33 lnKA.
Take B10: the binding signal was -1.25 lnKA.
Turning to B11, the binding signal is -3.33 lnKA.
The same measure, in the same setting: the value for B12 was -2.4 lnKA; that for B13 was -3.27 lnKA; that for B14 was -3 lnKA.
The same measure, in the same setting: the figure for B15 is -3.04 lnKA.
